Experimental data published in PubChem BioAssay AID588342 (National Center for Advancing Translational Sciences (NCATS), 2011).
The campaign covered roughly 360,000 compounds. About 25,000 (6.9%) were called active. Not shown: some 9% with an inconclusive outcome. The call rests on the fitted dose curve; in most records, active means well fitted inhibition curve with a large enough effect; inconclusive means small, poorly fitted or top-dose-only effect; inactive means flat fitted curve, though single readings scatter. Only a selection was taken, and actives are over-represented in it overall.

Molecular target: Luciferin 4-monooxygenase (Photinus pyralis) (UniProt P08659)
Sequence (P08659 whole entry, looked up): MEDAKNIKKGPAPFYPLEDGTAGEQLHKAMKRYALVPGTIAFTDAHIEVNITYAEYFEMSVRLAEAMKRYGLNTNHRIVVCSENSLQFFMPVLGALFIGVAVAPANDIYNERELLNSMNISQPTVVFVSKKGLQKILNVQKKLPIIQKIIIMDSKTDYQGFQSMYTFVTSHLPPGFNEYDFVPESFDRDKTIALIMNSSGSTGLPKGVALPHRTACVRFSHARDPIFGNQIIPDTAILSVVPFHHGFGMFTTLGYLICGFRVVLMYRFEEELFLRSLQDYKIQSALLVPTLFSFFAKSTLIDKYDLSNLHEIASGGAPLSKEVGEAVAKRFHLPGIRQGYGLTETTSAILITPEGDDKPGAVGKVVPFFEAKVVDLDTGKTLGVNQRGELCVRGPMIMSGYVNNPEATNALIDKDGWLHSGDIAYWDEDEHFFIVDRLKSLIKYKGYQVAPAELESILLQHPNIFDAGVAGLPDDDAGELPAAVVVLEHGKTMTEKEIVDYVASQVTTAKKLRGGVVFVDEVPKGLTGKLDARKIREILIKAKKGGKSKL
Assay: qHTS profiling assay for firefly luciferase inhibitor/activator using purifed enzyme and Km concentrations of substrates (counterscreen for miR-21 project); further: nearly all actives have a fitted effect of over 55% in size;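 on activity change, negative = inhibition: plate controls were vehicle for no effect and reference inhibitor for full effect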
Conditions: purified FLuc, luminescence inhibition; series mostly up to 57.5 µM; activity change, negative = inhibition: at the top concentration
Method in brief: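 Purified P. pyralis luciferase, 10 nM final, with Km-level 10 uM D-luciferin and 10 uM ATP in 50 mM Tris acetate pH 7.5, 10 mM Mg acetate, 0.01% Tween-20, 0.05% BSA; 6-point qHTS titration about 60 µM downward; luminescence read.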
Potency means the concentration at half of the fitted maximal effect.

| Structure (SMILES) | Potency | activity change, negative = inhibition |
| --- | --- | --- |
| CC(=O)Nc1ccc(NC(=O)COc2ncnc3ccccc23)cc1 | – | 2.39% (inactive) |
| CC(NC(=O)c1ccco1)C(=O)Nc1nc(-c2ccccn2)cs1 (stereo not given) | – | 1.86% (inactive) |
| COc1cc2nc(SCc3ccc(F)cc3)n3nc(CCn4c(C)nc5ccccc54)nc3c2cc1OC | – | 3.7% (inactive) |
| O=C(Cn1cnc2c(cnn2-c2ccccc2)c1=O)NCc1ccccc1 | – | 0.29% (inactive) |
| COc1ccc(NC(=O)CCNC(=O)Cn2cnc3sc4c(c3c2=O)CCCC4)cc1OC | – | 3.17% (inactive) |
| COc1ccc2nc(SCC(=O)Nc3c(C)cc(C)cc3C)[nH]c2c1 | – | 6.49% (inactive) |
| Cc1cccc(C(CC(=O)NCC2(c3ccccc3)CCCC2)c2ccccc2)c1O (stereo not given) | – | 1.15% (inactive) |
| O=C(/C=C/c1cn(CC(O)CN2CCc3ccccc32)c2ccccc12)c1ccc(Br)cc1 (stereo not given) | – | -2.15% (inactive) |
| Cc1ccc(-c2cn3cc(C)ccc3n2)cc1 | 0.107 µM (active) | – |
| COc1ccc(/C=C/c2nnc(NC(=O)C(C)C)s2)cc1 | 2.69 µM (active) | – |
| CCOC(=O)C1CCCN(C(=O)/C=C/c2ccc(OC)cc2)C1 (stereo not given) | – | -18.1% (inactive) |
| Cc1cc(OCC(=O)Nc2ncn[nH]2)c(C)c(C)c1Br | – | -0.153% (inactive) |
| O=C(NNC1=NCCC1)c1cccc(S(=O)(=O)N2CCCCC2)c1 | – | -1.3% (inactive) |
| O=[N+]([O-])c1ccc(N/N=C2/CCCCC2c2ccccn2)c([N+](=O)[O-])c1 (stereo not given) | – | -12.6% (inactive) |
| CCOCCCNC(=O)c1cc2c(=O)n3ccccc3nc2s1 | – | -15% (inactive) |
| O=C(NCc1cccc(CNC(=O)Nc2cccc(O)c2)c1)Nc1cccc(O)c1 | – | -18.1% (inactive) |
| CC1=NN(c2ccc(Cl)c(C(=O)O)c2)C(=O)/C1=C/c1ccc(-c2ccccc2[N+](=O)[O-])o1 | 4.78 µM (active) | – |
| Cc1cccc(NC(=S)Nc2ccc(Cl)c(Cl)c2)c1 | – | -9.32% (inactive) |
| CCN(CC(=O)Nc1ccccc1C(F)(F)F)C(=O)C1CCN(C(=O)Nc2ccccc2)CC1 | – | 2.43% (inactive) |
| Cc1nn(-c2ccc([N+](=O)[O-])cc2)c(N)c1-c1ccccc1 | 7.57 µM (active) | – |
| COc1ccc(OC)c(NC(=O)CN2CCCN(Cc3cc(C)ccc3C)S2(=O)=O)c1 | – | -1.23% (inactive) |
| CCC(=O)N1CCc2cc(S(=O)(=O)NC(C(=O)Nc3ccc(C(C)=O)cc3)C(C)C)ccc21 (stereo not given) | – | 3.87% (inactive) |
| O=C1CCN(C(=S)NCCc2ccccc2)CC1 | – | 0.463% (inactive) |
| CC1CCc2sc(C(=O)NCC(c3ccco3)N3CCCCC3)cc2C1 (stereo not given) | – | -3.5% (inactive) |
| COc1ccc(NC(=O)c2ccc(OC)cc2)cc1 | 4.78 µM (active) | – |

| Structure (SMILES) | Potency | activity change, negative = inhibition |
| --- | --- | --- |
| Cc1ccc(NC(=O)Nc2nnc(-c3ccncc3)s2)cc1 | – | -1.13% (inactive) |
| O=C(c1cc(-c2ccc(Cl)s2)nc2ccccc12)N1CCOCC1 | 23.9 µM (active) | – |
| CSc1nc2ccc(NC(=O)c3c(F)cccc3F)cc2s1 | 19 µM (active) | – |
| O=C(NCCS(=O)(=O)N1CCN(c2ccc(F)cc2)CC1)c1ccc2c(c1)OCO2 | – | 0.656% (inactive) |
| O=C(NCCc1c[nH]c2ccccc12)c1cc2ccccc2oc1=O | 16.9 µM (active) | – |
| CCCCSc1ncnc2c1sc1nc(N3CCOCC3)c3c(c12)CCCC3 | – | -4.06% (inactive) |
| O=C(c1cccc(Br)c1)N1CCN(C2=NS(=O)(=O)c3ccccc32)CC1 | – | 0.454% (inactive) |
| COc1ccc(C)cc1NC(=O)c1cc(-c2ccccc2)nc2c1cnn2C(C)C | – | 1.45% (inactive) |
| CSc1ccccc1C(=O)Nc1cccc(C(C)=O)c1 | – | 1.57% (inactive) |
| O=C(COC(=O)c1ccccc1SCC(=O)NC1CCCCC1)NC1CCCCC1 | – | 4.43% (inactive) |
| CCOC(=O)c1c(C)[nH]c(CCC(=O)NCCCN2CCN(c3cccc(Cl)c3)CC2)c1C | – | -6.7% (inactive) |
| CCC1(CC)NC(=O)N(CC(=O)OCC(=O)c2cc(C)c(C)cc2C)C1=O | – | 2.66% (inactive) |
| COc1ccc(/C=C(\NC(=O)c2ccc(OC)c(OC)c2)C(=O)NCCc2c[nH]c3ccccc23)cc1 | – | 2.65% (inactive) |
| COc1ccc(Cn2ccnc2SCC(=O)NCc2ccco2)cc1 | – | 0.425% (inactive) |
| Cc1ccc2oc(=O)c3cnn(CC(=O)N4CCCCCC4)c3c2c1 | – | -0.0331% (inactive) |
| CCC(=O)N1CCc2cc(Br)cc(S(=O)(=O)CCC(=O)NCCc3ccc(OC)c(OC)c3)c21 | – | -1.48% (inactive) |
| COc1ccc(S(=O)(=O)N2CCSCC2)cc1 | – | 2.73% (inactive) |
| CS(=O)(=O)C1=NN2C(=N)/C(=C\c3ccc(OCCOc4ccccc4)cc3)C(=O)N=C2S1 | – | 5.51% (inactive) |
| CCCN(CC(=O)NC(=O)NC1CCCCC1)CC(=O)Nc1cc(Cl)ccc1Cl | – | -0.397% (inactive) |
| COc1ccc2c(Cl)c(C(=O)NCc3ccco3)sc2c1 | 10.7 µM (active) | – |
| O=C(CSc1nc(=O)[nH]c2c1CCCC2)Nc1cc(C(F)(F)F)ccc1Cl | – | -12.1% (inactive) |
| CCOC(=O)c1cnc2c(C)cc(Cl)cc2c1NCCc1ccc(OC)c(OC)c1 | – | -8.82% (inactive) |
| COCCN(CCOC)c1nc(N)c2c(N)nc3c(c2c1C#N)CC(=O)N3Cc1ccc(Cl)cc1 | – | 3.37% (inactive) |
| CCN(C(=O)COC(=O)Cc1c(F)cccc1Cl)c1c(N)n(Cc2ccccc2)c(=O)[nH]c1=O | – | -0.25% (inactive) |
| Cn1c(=O)c2c(nc(SCC(=O)Nc3ccc(F)cc3)n2Cc2ccc(Cl)cc2)n(C)c1=O | – | -3.31% (inactive) |

| Structure (SMILES) | Potency | activity change, negative = inhibition |
| --- | --- | --- |
| O=C(/C=C/c1ccc(Cl)cc1)N1CCN(c2ccccc2[N+](=O)[O-])CC1 | – | 2.35% (inactive) |
| O=C1CC[C@H](O)CCN1[C@H](CSc1ccc(Br)cc1)Cc1ccccc1 | – | -2.89% (inactive) |
| Cc1cccc(NC(=O)c2cccc(S(=O)(=O)N3CCCC3)c2)n1 | – | -5.53% (inactive) |
| Cn1c(=O)c2c(nc(Oc3ccc(C#N)cc3)n2Cc2ccc(Cl)cc2Cl)n(C)c1=O | – | -3.98% (inactive) |
| COc1cccc(NC(=O)CSC2=Nc3ccccc3C3=NC(CC(=O)NC4CCCCC4)C(=O)N23)c1 (stereo not given) | – | 1.39% (inactive) |
| CC1(C)CCSC(/C=C/c2ccccc2)=N1 | 13.5 µM (active) | – |
| COc1ccc2c(CC(=O)OCC(=O)Nc3ccccc3[N+](=O)[O-])coc2c1 | – | -0.294% (inactive) |
| COc1ccc(CCNC(=O)CCc2ccccc2O)cc1OC | – | 3.81% (inactive) |
| CC(=O)C[C@@H](O)CC(=O)[C@H]1OC(=O)CCCCCCc2ccccc21 | – | 0.211% (inactive) |
| O=C(C1Cc2ccccc2CN1C(=O)c1ccco1)N1CCN(c2ccccc2)CC1 (stereo not given) | – | 7.36% (inactive) |
| CCN1C(=O)/C(=C2/Sc3ccccc3N2CCCS(=O)(=O)O)SC1=S | – | -7.47% (inactive) |
| Cc1cc(C(=O)OCC(=O)Nc2nccs2)c2ccccc2n1 | – | 1.32% (inactive) |
| CCc1cccc(NC(=O)CCC(=O)O)c1 | – | -1.25% (inactive) |
| COc1cccc(Nc2nnc(SCC(=O)N3CC(=O)Nc4ccccc43)s2)c1 | 21.3 µM (active) | – |
| COCCN(Cc1ccco1)C(=O)Cn1ncc2c([nH]c3ccccc32)c1=O | – | -7.77% (inactive) |
| CC(C)(C)c1ccc(C(=O)NCC(c2ccco2)S(=O)(=O)c2ccc(F)cc2)cc1 (stereo not given) | – | 0.828% (inactive) |
| Cc1cc(OC(C)C(=O)Nc2sc3c(c2C(N)=O)CCCC3)ccc1Cl (stereo not given) | – | -2.53% (inactive) |
| COC(=O)c1scc(-c2ccc(C)cc2)c1S(=O)(=O)Nc1cc(Cl)c(OC)cc1OC | – | -2.24% (inactive) |
| CCOc1ccc(OCC(=O)Nc2c3c(nn2C(C)(C)C)CS(=O)(=O)C3)cc1 | – | -17.5% (inactive) |
| Nc1cc(C(F)(F)F)ccc1N1CCOCC1 | – | -1.06% (inactive) |
| CCN(C(=O)COC(=O)CCOc1cccc(C)c1)c1c(N)n(Cc2ccccc2)c(=O)[nH]c1=O | – | 1.73% (inactive) |
| CCOc1cc(-c2nnc(SCC(=O)NC3CCCC3)nc2-c2ccc(OC)c(OCC)c2)ccc1OC | – | -2.08% (inactive) |
| c1ccc(-c2csc(N3CCc4ccccc4C3)n2)cc1 | 12 µM (active) | – |
| O=C(CCn1c(=O)oc2ccccc21)Nc1ccon1 | – | -14.9% (inactive) |
| Cc1ccc(/C=N/NC(=O)Cn2nc(C)c(Br)c2C)o1 | – | 3.49% (inactive) |

| Structure (SMILES) | Potency | activity change, negative = inhibition |
| --- | --- | --- |
| CCCOc1ccc(NC(=O)CC2C(=O)N(c3ccccc3)C(=O)N2Cc2ccco2)cc1 (stereo not given) | – | -2.45% (inactive) |
| COc1ccc2oc(=O)c(C(=O)N3CCCC3)cc2c1 | – | -13.4% (inactive) |
| Cc1cc(C)c2nc3nc(C)cc(C)c3c(N)c2c1 | 15.1 µM (active) | – |
| Cc1cc(C(=O)N/N=C/c2ccccc2[N+](=O)[O-])c(C)o1 | 16.9 µM (active) | – |
| O=C(NCCc1ccccc1)C(=O)NCC(c1ccco1)S(=O)(=O)c1ccccc1 (stereo not given) | – | 4.63% (inactive) |
| CC(Sc1ncnc2c1cnn2-c1ccccc1)C(=O)Nc1ccc(N2CCOCC2)cc1 (stereo not given) | – | -13.5% (inactive) |
| COc1ccc(N=Cc2c(O)[nH]c3ccccc23)cc1OC | 15.1 µM (active) | – |
| CCOc1ccc(C(C(=O)NC2CCCC2)N(C(=O)c2snc(C(N)=O)c2N)C2CCCC2)cc1 (stereo not given) | – | -1.43% (inactive) |
| O=C(/C=C/c1ccc(Cl)cc1Cl)c1cccnc1 | 15.1 µM (active) | – |
| Cc1onc(-c2ccccc2)c1C(=O)NNC(=S)NC(=O)c1ccc(F)cc1 | – | 1.17% (inactive) |
| COc1ccc(C(C)NC(=O)C23CC4CC(CC(C4)C2)C3)cc1 (stereo not given) | – | -0.288% (inactive) |
| CC1=CC(=C(C#N)c2nc3ccccc3s2)C=C(C)N1c1ccc(F)cc1F | 1.35 µM (active) | – |
| Cn1c(SCC(=O)c2ccccc2)ncc(C(=O)Nc2ccc(F)cc2)c1=O | – | -4.55% (inactive) |
| CCOC(=O)c1ccc(NC(=O)c2ncn(-c3ccccc3)n2)cc1 | – | -1.44% (inactive) |
| N#CC(C(=O)c1ccc(S(=O)(=O)N2CCCCCC2)cc1)c1nc2ccccc2[nH]1 (stereo not given) | – | -13.5% (inactive) |
| COc1ccc(Nc2nc(-c3cccnc3)nc3ccccc23)cn1 | – | 4.78% (inactive) |
| CCOC(=O)c1ccc(-c2ccc(C(=O)Nc3cccnc3)o2)cc1 | 15.1 µM (active) | – |
| C=CCNC(=O)c1ccccc1NC(=O)c1ccc(Cl)c(S(=O)(=O)Nc2cccc(C)c2C)c1 | – | 3.15% (inactive) |
| CCN1C(=S)N[C@@H](c2cccc(C(F)(F)F)c2)C(C(=O)OC)=C1C | – | 0.99% (inactive) |
| Cc1cccn2c(=O)c(C(=O)NC(C)c3ccccc3)cnc12 (stereo not given) | – | -2.31% (inactive) |
| Cc1cc2nc(C)n(CCCNC(=O)Nc3ccccc3)c2cc1C | – | 1.77% (inactive) |
| CCc1nc2c(cnn2-c2ccc(C)cc2)c(=O)n1-c1ccc(C)cc1 | – | 2.3% (inactive) |
| COc1cccc(C(=O)n2ccc(-c3cccs3)n2)c1 | 3.38 µM (active) | – |
| Cc1ccc(CNC(=O)c2c(O)nc3c(C)cccn3c2=O)cc1 | – | -7.24% (inactive) |
| COc1ccc(C2=NC(c3ccncc3)=Nc3ccc(Br)cc3N2)cc1 | – | -16.1% (inactive) |
